Test results taken from the supplement of paper PMC10849652.
Of roughly 7,900 targets only a part is listed; those with a hit were picked by preference. About 0.6% of all pairs of compound and target were hits.

Compound: C1=CC2=C(C=CC(=C2)/C=C\3/C(=O)NC(=NCC4=CC=CS4)S3)N=C1
Experiment: log2 fold change, soluble protein after heating vs DMSO (PISA); higher = thermal stabilisation; K562 cells, 10 uM, 30 min; active = over 0.2 and 3.5 SD of the protein, either way, in both replicates (recomputed)
Summary of the method: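 Quantification of soluble protein used TMTpro 16plex LC-MS/MS, with channel sums equalised. Samples were the supernatant after 21,000xg for 90 min of pooled aliquots from K562 cells (2×10^6 cells/mL) treated with 10 μM compound for 30 min, heated for 3 min over 48°C-58°C, and extracted in PBS with 0.5% NP-40 at 4°C. Values, from duplicates, describe thermal stability against control samples on a log2 fold-change scale.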

UniProt Q14671, sequence (Q14671 whole entry, looked up): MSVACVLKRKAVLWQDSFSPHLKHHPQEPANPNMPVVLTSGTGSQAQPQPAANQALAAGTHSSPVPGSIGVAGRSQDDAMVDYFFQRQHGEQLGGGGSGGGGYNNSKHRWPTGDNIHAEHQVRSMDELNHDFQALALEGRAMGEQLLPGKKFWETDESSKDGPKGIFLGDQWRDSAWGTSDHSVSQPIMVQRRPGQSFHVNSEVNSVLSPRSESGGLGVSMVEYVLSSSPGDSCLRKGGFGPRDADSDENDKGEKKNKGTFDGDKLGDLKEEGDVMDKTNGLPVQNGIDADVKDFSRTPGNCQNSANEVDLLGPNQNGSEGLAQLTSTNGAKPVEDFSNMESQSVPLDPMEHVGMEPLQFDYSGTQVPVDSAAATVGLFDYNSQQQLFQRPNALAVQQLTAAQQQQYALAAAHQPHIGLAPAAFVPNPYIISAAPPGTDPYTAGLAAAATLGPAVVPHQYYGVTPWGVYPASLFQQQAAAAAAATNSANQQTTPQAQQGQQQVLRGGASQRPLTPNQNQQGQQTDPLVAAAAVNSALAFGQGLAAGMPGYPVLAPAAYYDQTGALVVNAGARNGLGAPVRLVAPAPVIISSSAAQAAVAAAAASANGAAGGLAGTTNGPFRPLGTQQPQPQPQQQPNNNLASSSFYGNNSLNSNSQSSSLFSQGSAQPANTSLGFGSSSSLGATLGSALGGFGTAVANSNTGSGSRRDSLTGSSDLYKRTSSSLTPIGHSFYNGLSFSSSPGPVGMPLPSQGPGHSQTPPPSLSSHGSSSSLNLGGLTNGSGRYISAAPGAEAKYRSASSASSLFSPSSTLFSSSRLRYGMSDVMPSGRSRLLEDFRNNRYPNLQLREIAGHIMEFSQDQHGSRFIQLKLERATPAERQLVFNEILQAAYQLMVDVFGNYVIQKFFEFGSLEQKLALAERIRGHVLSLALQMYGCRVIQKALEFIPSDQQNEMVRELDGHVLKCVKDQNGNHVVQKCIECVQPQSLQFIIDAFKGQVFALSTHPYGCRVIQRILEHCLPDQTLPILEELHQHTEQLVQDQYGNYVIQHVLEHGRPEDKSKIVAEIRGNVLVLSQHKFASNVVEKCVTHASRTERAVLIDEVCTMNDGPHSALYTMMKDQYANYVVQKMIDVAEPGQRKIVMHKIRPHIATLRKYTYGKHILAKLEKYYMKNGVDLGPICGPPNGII
UniProt P41247, sequence (P41247 whole entry, looked up): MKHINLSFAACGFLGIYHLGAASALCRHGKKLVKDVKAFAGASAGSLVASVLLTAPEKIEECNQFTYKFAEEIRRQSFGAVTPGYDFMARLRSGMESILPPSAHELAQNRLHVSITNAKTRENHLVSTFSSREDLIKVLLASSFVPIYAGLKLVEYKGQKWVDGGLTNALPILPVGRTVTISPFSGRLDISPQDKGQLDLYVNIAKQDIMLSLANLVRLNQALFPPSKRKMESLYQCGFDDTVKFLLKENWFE
UniProt Q15173, sequence (Q15173 whole entry, looked up): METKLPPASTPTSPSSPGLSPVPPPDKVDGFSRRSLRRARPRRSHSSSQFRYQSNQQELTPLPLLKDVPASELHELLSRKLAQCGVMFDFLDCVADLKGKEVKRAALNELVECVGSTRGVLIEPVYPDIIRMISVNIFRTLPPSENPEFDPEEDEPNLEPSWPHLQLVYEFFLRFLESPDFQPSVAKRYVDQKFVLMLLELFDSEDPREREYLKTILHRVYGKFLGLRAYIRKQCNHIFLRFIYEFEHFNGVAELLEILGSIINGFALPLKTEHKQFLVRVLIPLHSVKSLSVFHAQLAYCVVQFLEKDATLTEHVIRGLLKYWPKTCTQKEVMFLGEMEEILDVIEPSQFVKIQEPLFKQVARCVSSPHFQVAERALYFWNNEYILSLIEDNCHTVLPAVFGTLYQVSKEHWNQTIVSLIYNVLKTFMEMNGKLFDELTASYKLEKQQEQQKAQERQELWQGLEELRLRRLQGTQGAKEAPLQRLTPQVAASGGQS
UniProt Q9NYI0, sequence (Q9NYI0 whole entry, looked up): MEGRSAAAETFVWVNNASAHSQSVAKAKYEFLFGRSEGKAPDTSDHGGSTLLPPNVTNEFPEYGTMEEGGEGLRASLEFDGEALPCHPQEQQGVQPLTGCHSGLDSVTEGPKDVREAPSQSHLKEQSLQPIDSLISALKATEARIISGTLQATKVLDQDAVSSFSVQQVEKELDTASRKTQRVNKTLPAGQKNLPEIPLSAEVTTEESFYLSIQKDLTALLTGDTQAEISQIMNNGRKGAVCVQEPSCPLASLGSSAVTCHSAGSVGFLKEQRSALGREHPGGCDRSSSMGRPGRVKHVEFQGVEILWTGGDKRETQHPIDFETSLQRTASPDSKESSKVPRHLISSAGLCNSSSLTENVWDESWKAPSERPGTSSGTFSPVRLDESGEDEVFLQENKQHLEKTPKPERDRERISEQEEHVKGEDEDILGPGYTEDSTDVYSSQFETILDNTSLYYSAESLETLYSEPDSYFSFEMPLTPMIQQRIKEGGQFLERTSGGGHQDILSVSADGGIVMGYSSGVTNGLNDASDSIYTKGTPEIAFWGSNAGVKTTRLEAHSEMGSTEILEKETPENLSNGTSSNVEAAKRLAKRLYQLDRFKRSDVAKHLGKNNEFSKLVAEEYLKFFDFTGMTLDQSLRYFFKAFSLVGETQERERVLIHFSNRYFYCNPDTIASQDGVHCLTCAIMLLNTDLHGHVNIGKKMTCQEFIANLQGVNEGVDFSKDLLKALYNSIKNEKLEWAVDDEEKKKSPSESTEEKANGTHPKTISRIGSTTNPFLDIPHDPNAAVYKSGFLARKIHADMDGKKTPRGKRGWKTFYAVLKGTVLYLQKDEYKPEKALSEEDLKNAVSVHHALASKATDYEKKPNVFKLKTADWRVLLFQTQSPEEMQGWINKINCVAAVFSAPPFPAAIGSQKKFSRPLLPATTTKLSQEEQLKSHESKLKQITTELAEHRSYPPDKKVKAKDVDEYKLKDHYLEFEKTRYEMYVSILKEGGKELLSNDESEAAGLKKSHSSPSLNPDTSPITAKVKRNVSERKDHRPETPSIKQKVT
UniProt Q9UHX1, sequence (Q9UHX1 whole entry, looked up): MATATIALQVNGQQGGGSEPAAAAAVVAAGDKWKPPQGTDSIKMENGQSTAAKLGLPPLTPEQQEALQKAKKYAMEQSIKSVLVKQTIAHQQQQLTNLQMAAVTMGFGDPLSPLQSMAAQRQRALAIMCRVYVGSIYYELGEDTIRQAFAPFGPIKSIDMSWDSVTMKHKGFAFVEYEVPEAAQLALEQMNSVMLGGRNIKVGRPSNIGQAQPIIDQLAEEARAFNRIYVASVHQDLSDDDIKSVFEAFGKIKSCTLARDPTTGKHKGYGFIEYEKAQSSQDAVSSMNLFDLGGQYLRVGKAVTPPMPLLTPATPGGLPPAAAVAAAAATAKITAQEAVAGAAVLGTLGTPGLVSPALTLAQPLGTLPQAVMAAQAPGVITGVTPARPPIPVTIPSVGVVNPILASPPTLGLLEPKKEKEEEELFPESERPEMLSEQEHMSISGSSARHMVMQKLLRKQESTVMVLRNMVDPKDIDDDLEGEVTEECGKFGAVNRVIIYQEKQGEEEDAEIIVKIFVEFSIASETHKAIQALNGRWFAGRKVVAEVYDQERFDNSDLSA
UniProt O94913, sequence (O94913 whole entry, looked up): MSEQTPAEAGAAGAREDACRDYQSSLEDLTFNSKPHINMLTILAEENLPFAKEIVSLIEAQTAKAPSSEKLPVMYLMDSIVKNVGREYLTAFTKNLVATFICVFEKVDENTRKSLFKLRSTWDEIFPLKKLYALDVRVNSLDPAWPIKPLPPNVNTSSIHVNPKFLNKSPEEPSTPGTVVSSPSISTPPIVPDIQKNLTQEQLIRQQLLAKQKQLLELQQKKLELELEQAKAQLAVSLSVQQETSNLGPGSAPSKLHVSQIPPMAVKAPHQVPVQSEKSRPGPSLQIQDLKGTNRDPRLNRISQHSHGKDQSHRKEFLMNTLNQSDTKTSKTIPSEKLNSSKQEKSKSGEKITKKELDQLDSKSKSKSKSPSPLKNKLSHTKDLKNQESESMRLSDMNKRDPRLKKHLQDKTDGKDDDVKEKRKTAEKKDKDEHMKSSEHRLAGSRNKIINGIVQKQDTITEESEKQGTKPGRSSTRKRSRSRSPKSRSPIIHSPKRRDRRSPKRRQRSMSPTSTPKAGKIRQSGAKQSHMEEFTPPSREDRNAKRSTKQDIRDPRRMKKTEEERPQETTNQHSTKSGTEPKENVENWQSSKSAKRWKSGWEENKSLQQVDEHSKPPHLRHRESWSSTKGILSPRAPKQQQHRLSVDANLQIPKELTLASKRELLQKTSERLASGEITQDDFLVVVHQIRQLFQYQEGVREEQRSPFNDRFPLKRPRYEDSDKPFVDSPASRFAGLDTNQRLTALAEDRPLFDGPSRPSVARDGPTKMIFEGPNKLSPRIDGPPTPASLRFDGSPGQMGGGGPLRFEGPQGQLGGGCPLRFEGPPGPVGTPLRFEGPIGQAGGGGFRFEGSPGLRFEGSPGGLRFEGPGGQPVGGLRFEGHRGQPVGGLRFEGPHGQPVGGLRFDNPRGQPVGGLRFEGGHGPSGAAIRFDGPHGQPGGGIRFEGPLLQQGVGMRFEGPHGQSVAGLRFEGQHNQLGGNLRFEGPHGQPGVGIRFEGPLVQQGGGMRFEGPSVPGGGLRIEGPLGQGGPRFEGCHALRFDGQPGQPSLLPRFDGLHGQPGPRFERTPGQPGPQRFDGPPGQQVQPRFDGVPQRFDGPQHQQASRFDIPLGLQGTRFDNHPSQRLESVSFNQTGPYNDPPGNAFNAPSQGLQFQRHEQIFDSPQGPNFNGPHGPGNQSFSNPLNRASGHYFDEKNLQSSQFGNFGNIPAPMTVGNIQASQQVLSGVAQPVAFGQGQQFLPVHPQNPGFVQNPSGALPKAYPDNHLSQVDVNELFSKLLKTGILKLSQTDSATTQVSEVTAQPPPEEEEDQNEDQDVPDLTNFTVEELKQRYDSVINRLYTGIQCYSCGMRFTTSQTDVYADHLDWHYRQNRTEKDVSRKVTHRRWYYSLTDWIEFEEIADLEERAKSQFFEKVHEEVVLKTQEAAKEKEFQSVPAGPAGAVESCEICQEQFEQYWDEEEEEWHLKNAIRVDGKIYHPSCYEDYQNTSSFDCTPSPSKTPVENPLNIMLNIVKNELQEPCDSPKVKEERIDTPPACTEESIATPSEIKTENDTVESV

log2 fold change, inactive:
PCF11 (UniProt O94913) -0.082
POGZ (UniProt Q7Z3K3) -0.172
PSMA3 (UniProt H0YJ03) 0.095
PPP2R5B (UniProt Q15173) -0.003
PEX5 isoform 4 (UniProt P50542) 0.048
PUM1 (UniProt Q14671) -0.034
PUF60 isoform 2 (UniProt Q9UHX1) -0.242
PGK2 (UniProt P07205) 0.152
PRKD3 (UniProt O94806) -0.197
PNPLA4 (UniProt P41247) -0.148
PSD3 (UniProt Q9NYI0) 0.1
PKM isoform 2 (UniProt P14618) -0.005
PRR14L (UniProt Q5THK1) 0.16
PTK2B (UniProt Q14289) 0.048
PI4K2B (UniProt Q8TCG2) 0.004
